Data: PubChem BioAssay AID1508622 (National Center for Advancing Translational Sciences (NCATS), 2021)
Active and inactive are the calls of the source. Calls follow the shape of the dose curve; as a rule, active = well fitted activation curve with a large enough effect; inconclusive = small, poorly fitted or top-dose-only effect; inactive = no such curve, though single readings can be large or run the other way.

Experiment: Confirmatory qHTS for Identification of Small Molecule Activators of Huntingtin-Antisense Promoter Activity
Settings: HEK293 HTT-AS promoter firefly luciferase reporter, 24 h; series mostly up to 57.5 µM
Method in brief: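 Plated reporter HEK293 cells (24 h) received library compounds at up to 57.5 uM final or 50 uM PTC124, incubated 24 h at 37C; firefly luciferase luminescence was then recorded with Dual-Glo reagent.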

Potency, inactive:
CC(=O)N1CCCc2cc(S(=O)(=O)N(C)CC(=O)Nc3cccc(Cl)c3C)ccc21
CC(=O)c1c(C)oc2ccc(N(C(=O)c3ccncc3)S(=O)(=O)c3ccc(F)cc3C)cc12
COc1cc(NC(=O)Cn2nc(C(F)(F)F)c3c2CCC3)cc(OC)c1OC
CC(C)c1ccc(NC(=O)c2ccc(F)c(S(=O)(=O)N3CCc4ccccc43)c2)cc1
O=C(NCCn1cc(SCc2ccccc2)c2ccccc21)c1cccs1
COc1ccc(NC(=O)CSc2oc(-c3cccs3)nc2S(=O)(=O)c2ccccc2)c(OC)c1
CCOC(=O)c1cc(-c2ccccc2)n(CCCC(=O)Nc2ccc(CC)cc2)c1C
CCC(Oc1ccccc1)C(=O)N1CCN(Cc2cc(=O)n3nc(-c4cccc(C)c4)sc3n2)CC1 (stereo not given)
Cn1c(=O)n(C)c2cc(NS(=O)(=O)c3ccccc3)c(NCc3ccccc3)cc21
Cc1ccc(-c2onc(C)c2C)cc1S(=O)(=O)N1CCC(C)CC1
Cc1ccc(-c2[nH]c3ccccc3c2SCCNC(=O)c2ccc(S(=O)(=O)N(C)C)cc2)cc1
COc1ccc2c(c1)CCc1c(C(=O)Nc3c(C)nn(Cc4ccccc4C)c3C)noc1-2
COc1ccc(S(=O)(=O)N2CCC(c3nnnn3-c3ccccc3)CC2)cc1OC
O=C(Nc1nnc(S(=O)(=O)N2CCc3ccccc32)s1)c1cccc(Cl)c1
COc1ccc(C(=O)Nc2ccc(-c3cc4ccccc4oc3=O)c(C)c2)cc1Br
